Activity calls are given as the source filed them. The calls were made as follows: active = hit-call score of the fitted dose curve at least 0.9, where 1 is the maximum; inactive = score below 0.9.
How the values were obtained:
[1] = ATG_E_Box_CIS: Attagene CIS-FACTORIAL HepG2 Assay for human Enhancer Box (E-box) (AID 2282936); settings: HepG2 E-box cis-reporter transcription, actives raise or lower the signal
Procedure, shortened: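 DMSO served as negative control and baseline for bidirectional fitting. Human hepatoma HepG2 cells, transiently transfected with cis-reporter constructs, were dosed 24 h; reporter mRNA read by RT-PCR and capillary electrophoresis.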

[2] = ATG_M_61_CIS: Attagene CIS-FACTORIAL HepG2 Assay for M61 Transcription Factor (Internal Marker) (AID 2282937); settings: HepG2 Attagene CIS-FACTORIAL M61 internal marker reporter; actives raise or lower the signal
Procedure, shortened: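 Cells were transfected with reporter units under cis-regulatory promoters, treated with chemicals for 24 h, then lysed for RNA. Reporter transcripts were quantified by RT-PCR and capillary electrophoresis, and activity was fitted bidirectionally against DMSO.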

[3] = ATG_EGR_CIS: Attagene CIS-FACTORIAL HepG2 Assay for human Early Growth Response 1 (EGR1) (AID 2282938); settings: HepG2 Attagene CIS-FACTORIAL EGR reporter mRNA; actives raise or lower the signal
Procedure, shortened: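 Endogenous TF activity in HepG2 liver cells was gauged through cis-promoter reporter constructs transiently transfected. After 24 h dosing, reporter mRNA was quantified by RT-PCR and capillary electrophoresis, and curves fitted in both directions versus DMSO.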

[4] = ATG_M_19_CIS: Attagene CIS-FACTORIAL HepG2 Assay for M19 Transcription Factor (Internal Marker) (AID 2282939); settings: HepG2 Attagene CIS-FACTORIAL M19 internal marker reporter; actives raise or lower the signal
Procedure, shortened: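 Following a 24 h exposure, RNA from transfected HepG2 cells was reverse-transcribed, PCR-amplified with reporter-specific primers, end-labelled with 6-FAM and HpaI-digested before capillary separation. Values represent gain or loss versus DMSO.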

[5] = ATG_Ets_CIS: Attagene CIS-FACTORIAL HepG2 Assay for human Erythroblast Transformation Specific (ETS) (AID 2282941); settings: HepG2 ETS cis-reporter transcription, actives raise or lower the signal
Procedure, shortened: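 Steps: transfect HepG2 with multiple reporter units; treat compound 24 h; isolate RNA, DNase-treat, reverse-transcribe; PCR-amplify, label with 6-FAM, digest with HpaI; separate by capillary electrophoresis. Activity fitted both directions versus DMSO.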

[6] = molecular target: Hepatocyte nuclear factor 3-beta (Homo sapiens) (UniProt Q9Y261); test: ATG_FoxA2_CIS: Attagene CIS-FACTORIAL HepG2 Assay for human Forkhead box A2 (FOXA2) (AID 2282942); settings: HepG2 cis-reporter transcription factor activity, 24 h; actives raise or lower the signal
Procedure, shortened: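 Endogenous transcription factor activity was read in HepG2 cells carrying transiently transfected cis-promoter reporter units. After 24 h dosing, reporter mRNA was quantified by RT-PCR and capillary electrophoresis, and values fitted bidirectionally versus DMSO.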

[7] = ATG_FoxO_CIS: Attagene CIS-FACTORIAL HepG2 Assay for human Forkhead box O (FoxO) (AID 2282943); settings: HepG2 Attagene cis-reporter, FoxO element, mRNA; actives raise or lower the signal
Procedure, shortened: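 HepG2, transient MRTU transfection (cis element, endogenous TFs). Dose 24 h. TriZol RNA → oligo(dT) RT → PCR → 6-FAM primer extension → HpaI cut → CE. Gain/loss vs DMSO.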

[8] = ATG_GATA_CIS: Attagene CIS-FACTORIAL HepG2 Assay for human GATA Binding Protein (AID 2282944); settings: HepG2 GATA cis-element reporter, Attagene multiplex mRNA; actives raise or lower the signal
Procedure, shortened: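 DMSO serves as negative control and baseline for bidirectional fitting of reporter mRNA changes. HepG2 cells bearing transiently transfected cis-promoter reporters were exposed 24 h; transcripts detected via RT-PCR and capillary electrophoresis.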

[9] = ATG_GLI_CIS: Attagene CIS-FACTORIAL HepG2 Assay for human Zinc Finger Protein GLI1 (AID 2282945); settings: HepG2, Attagene cis-factorial reporter mRNA, GLI element; actives raise or lower the signal
Procedure, shortened: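 Bidirectional curve fits relative to DMSO, using reporter mRNA levels from RT-PCR plus capillary electrophoresis. Cells were HepG2 transiently carrying cis-regulated reporter constructs, harvested 24 h after dosing.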

[10] = molecular target: Bile acid receptor (Homo sapiens) (UniProt Q96RI1); test: ATG_IR1_CIS: Attagene CIS-FACTORIAL HepG2 Assay for human Nuclear Receptor Subfamily 1 Group H Member 4 (NR1H4), IR1 submotif (AID 2282946); settings: IR1 reporter transcription, actives raise or lower the signal
Procedure, shortened: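 Cells (human HepG2) carry transiently transfected cis-promoter reporter transcription units. Compounds are incubated 24 h, total RNA is reverse-transcribed and amplified, and labelled fragments are resolved by capillary electrophoresis. Curves use DMSO as baseline.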

[11] = ATG_GRE_CIS: Attagene CIS-FACTORIAL HepG2 Assay for human Glucocorticoid Response Elements (GRE) (AID 2282947); settings: HepG2 GRE cis-reporter, Attagene multiplex mRNA; actives raise or lower the signal
Procedure, shortened: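 Assay uses human hepatoma HepG2 cells transfected with cis-promoter reporter units, exposed 24 h. mRNA from reporters detected by RT-PCR plus capillary electrophoresis; DMSO serves as negative control and baseline.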

[12] = ATG_ISRE_CIS: Attagene CIS-FACTORIAL HepG2 Assay for human Interferon Regulatory Factor 1 (IRF1) binding to an Interferon-Stimulated Response Element (ISRE) (AID 2282948); settings: HepG2 ISRE cis-reporter (Attagene), mRNA transcription readout; actives raise or lower the signal
Procedure, shortened: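 Transfected HepG2 (multiple reporter transcription units, cis elements) dosed 24 h. RNA → oligo(dT) RT → PCR → 6-FAM primer extension → HpaI → CE. DMSO = negative control/baseline.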

[13] = ATG_M_32_CIS: Attagene CIS-FACTORIAL HepG2 Assay for M32 Transcription Factor (Internal Marker) (AID 2282949); settings: HepG2 Attagene cis-factorial M32 reporter, mRNA; actives raise or lower the signal;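 also: background control marker of the multiplexed CIS panel rather than a real target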
Procedure, shortened: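 Internal background marker read-out: RT-PCR/capillary electrophoresis fluorescence of reporter transcripts from transiently transfected HepG2 cells after 24 h chemical exposure. Activity fitted bidirectionally relative to DMSO negative control.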

[14] = ATG_M_06_CIS: Attagene CIS-FACTORIAL HepG2 Assay for M06 Transcription Factor (Internal Marker) (AID 2282950); settings: HepG2 Attagene CIS-FACTORIAL M06 internal marker reporter; actives raise or lower the signal
Procedure, shortened: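 Fluorescence-labelled RT-PCR products from cis-promoter reporter units, cut with HpaI and resolved by capillary electrophoresis, give the signal. Cells are human HepG2, dosed for 24 h. Serves as background control, fitted relative to DMSO.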

[15] = molecular target: Hypoxia-inducible factor 1-alpha (Homo sapiens) (UniProt Q16665); test: ATG_HIF1a_CIS: Attagene CIS-FACTORIAL HepG2 Assay for human Hypoxia Inducible Factor 1 (HIF1A) (AID 2282951); settings: HepG2 Attagene cis-factorial HIF1a reporter transcription; actives raise or lower the signal
Procedure, shortened: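 Measures endogenous transcription-factor activity through cis-regulated reporter mRNA in HepG2. Cells dosed 24 h; transcripts quantified by RT-PCR with 6-FAM-labelled products separated by capillary electrophoresis; DMSO serves as negative control.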

[16] = molecular target: Hepatocyte nuclear factor 6 (Homo sapiens) (UniProt Q9UBC0); test: ATG_HNF6_CIS: Attagene CIS-FACTORIAL HepG2 Assay for human Hepatocyte Nuclear Factor 6 (HNF6) (AID 2282952); settings: HepG2 Attagene cis-factorial HNF6 reporter transcription; actives raise or lower the signal
Procedure, shortened: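 Cells are HepG2 carrying transiently transfected cis-promoter reporter units. Treatment lasts 24 h, after which reporter transcripts are reverse-transcribed, amplified, FAM-labelled and sized by capillary electrophoresis. DMSO serves as baseline.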

[17] = ATG_MRE_CIS: Attagene CIS-FACTORIAL HepG2 Assay for human Metal Responsive Element (MRE) (AID 2282954); settings: HepG2 MRE cis-reporter transcription, Attagene multiplex; actives raise or lower the signal
Procedure, shortened: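 After a 24 h chemical exposure, transiently transfected HepG2 cells yield RNA whose reporter sequences are amplified, FAM-labelled and sized by capillary electrophoresis. Curves are fitted bidirectionally relative to DMSO.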

[18] = ATG_PBREM_CIS: Attagene CIS-FACTORIAL HepG2 Assay for human Phenobarbital-responsive Enhancer Module (PBREM) (AID 2282955); settings: HepG2 PBREM cis-reporter, Attagene multiplexed transcription; actives raise or lower the signal
Procedure, shortened: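 Fluorescence of labelled reporter cDNA fragments, resolved by capillary electrophoresis, gives mRNA induction in transfected HepG2 cells treated for 24 h; DMSO serves as negative control and baseline.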

[19] = molecular target: Paired box protein Pax-6 (Homo sapiens) (UniProt P26367); test: ATG_Pax6_CIS: Attagene CIS-FACTORIAL HepG2 Assay for human Paired Box 6 (PAX6) (AID 2282956); settings: HepG2 CIS-FACTORIAL PAX6 reporter transcription, RNA readout; actives raise or lower the signal
Procedure, shortened: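 Transient MRTU transfection of HepG2 → compound exposure 24 h → TriZol RNA, oligo(dT) RT → PCR, 6-FAM primer extension, HpaI cut → capillary electrophoresis; activity fitted both directions against DMSO.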

[20] = molecular target: Heat shock factor protein 1 (Homo sapiens) (UniProt Q00613); test: ATG_HSE_CIS: Attagene CIS-FACTORIAL HepG2 Assay for human Heat Shock Transcription Factor 1 (HSE) (AID 2282953); settings: HepG2 HSE cis-reporter, Attagene RNA transcription; actives raise or lower the signal
Procedure, shortened: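 After a 24 h incubation with test chemical, transfected HepG2 cells were harvested for RNA; reporter transcripts were measured by RT-PCR and capillary electrophoresis. Values reflect gain or loss of signal relative to DMSO.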

Measured: AC50

Hypoxia-inducible factor 1-alpha (Homo sapiens), sequence (Q16665 whole entry, looked up): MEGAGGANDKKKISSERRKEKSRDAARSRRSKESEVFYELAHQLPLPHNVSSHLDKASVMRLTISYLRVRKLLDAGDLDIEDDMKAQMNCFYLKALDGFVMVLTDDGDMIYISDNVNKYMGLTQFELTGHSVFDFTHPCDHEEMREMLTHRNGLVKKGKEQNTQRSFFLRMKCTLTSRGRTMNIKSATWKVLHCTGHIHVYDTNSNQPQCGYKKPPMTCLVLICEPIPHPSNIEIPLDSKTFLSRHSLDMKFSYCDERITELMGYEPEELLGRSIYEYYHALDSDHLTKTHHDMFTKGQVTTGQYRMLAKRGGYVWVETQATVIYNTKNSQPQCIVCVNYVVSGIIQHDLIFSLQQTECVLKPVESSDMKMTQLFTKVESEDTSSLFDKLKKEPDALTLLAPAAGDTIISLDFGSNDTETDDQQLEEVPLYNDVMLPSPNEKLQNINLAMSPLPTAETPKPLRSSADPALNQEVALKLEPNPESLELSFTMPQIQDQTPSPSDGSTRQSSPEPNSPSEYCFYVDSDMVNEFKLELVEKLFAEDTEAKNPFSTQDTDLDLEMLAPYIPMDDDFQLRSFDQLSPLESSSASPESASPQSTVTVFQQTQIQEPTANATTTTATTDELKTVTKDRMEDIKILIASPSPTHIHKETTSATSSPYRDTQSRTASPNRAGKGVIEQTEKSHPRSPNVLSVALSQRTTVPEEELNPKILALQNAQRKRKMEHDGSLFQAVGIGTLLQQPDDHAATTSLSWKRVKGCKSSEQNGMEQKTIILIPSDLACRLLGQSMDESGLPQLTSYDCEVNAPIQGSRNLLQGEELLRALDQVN
Hepatocyte nuclear factor 3-beta (Homo sapiens), sequence (Q9Y261 whole entry, looked up): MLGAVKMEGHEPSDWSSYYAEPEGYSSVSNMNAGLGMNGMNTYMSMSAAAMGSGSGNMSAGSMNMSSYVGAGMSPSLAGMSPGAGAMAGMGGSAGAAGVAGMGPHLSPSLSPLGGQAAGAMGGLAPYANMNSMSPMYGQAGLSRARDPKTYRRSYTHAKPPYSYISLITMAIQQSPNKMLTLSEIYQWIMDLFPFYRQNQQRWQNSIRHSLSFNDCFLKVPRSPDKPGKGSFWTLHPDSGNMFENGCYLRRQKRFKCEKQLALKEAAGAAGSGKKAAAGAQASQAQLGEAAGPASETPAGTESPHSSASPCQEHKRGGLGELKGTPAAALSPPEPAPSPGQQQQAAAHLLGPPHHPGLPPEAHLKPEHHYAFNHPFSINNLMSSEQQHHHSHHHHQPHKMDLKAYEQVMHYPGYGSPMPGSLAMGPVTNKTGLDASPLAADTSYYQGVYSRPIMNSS
Bile acid receptor (Homo sapiens), sequence (Q96RI1 whole entry, looked up, the tested form may be a part): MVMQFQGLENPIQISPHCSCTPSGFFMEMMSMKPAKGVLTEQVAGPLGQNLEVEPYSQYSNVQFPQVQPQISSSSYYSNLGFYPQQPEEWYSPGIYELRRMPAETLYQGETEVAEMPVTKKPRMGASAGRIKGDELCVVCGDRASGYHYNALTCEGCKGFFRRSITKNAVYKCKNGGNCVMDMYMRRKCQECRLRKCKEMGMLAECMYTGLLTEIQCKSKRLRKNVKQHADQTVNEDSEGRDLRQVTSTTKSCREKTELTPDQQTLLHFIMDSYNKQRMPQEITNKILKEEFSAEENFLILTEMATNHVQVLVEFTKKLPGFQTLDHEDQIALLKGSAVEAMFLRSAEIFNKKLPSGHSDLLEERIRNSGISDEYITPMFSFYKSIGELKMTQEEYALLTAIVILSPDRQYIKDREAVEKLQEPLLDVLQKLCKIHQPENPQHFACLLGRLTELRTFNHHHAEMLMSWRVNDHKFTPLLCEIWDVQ
Hepatocyte nuclear factor 6 (Homo sapiens), sequence (Q9UBC0 whole entry, looked up): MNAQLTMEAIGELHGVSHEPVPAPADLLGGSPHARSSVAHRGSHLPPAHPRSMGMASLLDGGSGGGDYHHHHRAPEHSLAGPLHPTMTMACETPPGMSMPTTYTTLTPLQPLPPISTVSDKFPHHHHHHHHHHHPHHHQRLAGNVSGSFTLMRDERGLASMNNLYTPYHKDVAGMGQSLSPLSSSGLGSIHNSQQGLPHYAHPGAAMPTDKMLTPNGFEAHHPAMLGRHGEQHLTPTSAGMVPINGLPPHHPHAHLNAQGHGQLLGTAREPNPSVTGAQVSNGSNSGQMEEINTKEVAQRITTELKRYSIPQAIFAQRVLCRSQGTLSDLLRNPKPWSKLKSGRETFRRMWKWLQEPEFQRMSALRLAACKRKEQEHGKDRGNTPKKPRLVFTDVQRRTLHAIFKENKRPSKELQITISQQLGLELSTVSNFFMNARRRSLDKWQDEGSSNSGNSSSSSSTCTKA
Paired box protein Pax-6 (Homo sapiens), sequence (P26367 whole entry, looked up): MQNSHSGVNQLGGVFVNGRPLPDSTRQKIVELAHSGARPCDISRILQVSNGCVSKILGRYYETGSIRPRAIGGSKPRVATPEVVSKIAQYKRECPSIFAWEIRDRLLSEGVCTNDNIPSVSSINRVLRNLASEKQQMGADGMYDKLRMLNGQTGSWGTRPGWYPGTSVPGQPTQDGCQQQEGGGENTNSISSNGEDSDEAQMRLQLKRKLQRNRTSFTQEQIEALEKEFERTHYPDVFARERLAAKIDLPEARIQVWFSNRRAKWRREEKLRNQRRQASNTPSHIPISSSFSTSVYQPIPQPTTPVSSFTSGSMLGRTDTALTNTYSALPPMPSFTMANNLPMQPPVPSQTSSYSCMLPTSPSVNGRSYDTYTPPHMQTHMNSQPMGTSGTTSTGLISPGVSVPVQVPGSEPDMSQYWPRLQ
Heat shock factor protein 1 (Homo sapiens), sequence (Q00613 whole entry, looked up): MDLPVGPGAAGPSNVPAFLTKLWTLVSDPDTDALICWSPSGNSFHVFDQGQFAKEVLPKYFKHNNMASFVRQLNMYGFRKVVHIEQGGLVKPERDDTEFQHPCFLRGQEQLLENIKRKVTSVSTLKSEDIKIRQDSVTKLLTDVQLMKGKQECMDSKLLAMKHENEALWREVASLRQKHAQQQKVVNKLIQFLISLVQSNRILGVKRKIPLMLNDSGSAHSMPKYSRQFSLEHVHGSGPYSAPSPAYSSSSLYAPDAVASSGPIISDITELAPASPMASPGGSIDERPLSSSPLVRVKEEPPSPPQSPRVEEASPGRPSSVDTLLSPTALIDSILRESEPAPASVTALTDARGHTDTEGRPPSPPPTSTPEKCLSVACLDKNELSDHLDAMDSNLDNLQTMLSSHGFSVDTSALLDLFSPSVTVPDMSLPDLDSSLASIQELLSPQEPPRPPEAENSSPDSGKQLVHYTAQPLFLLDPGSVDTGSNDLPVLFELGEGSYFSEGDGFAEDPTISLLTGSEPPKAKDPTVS

CCC(C)c1ccc(O)cc1 (centres undefined)
active: [17] 82.1 µM
not listed: [20]
inactive: all other assays above

CN(C)c1ccc(C(=O)c2ccc(N(C)C)cc2)cc1
not listed: [11]
inactive: all other assays above

CCC[CH2][Sn]([Cl])([CH2]CCC)[CH2]CCC
active: [1] 0.627 µM | [3] 0.659 µM | [10] 0.0138 µM | [12] 0.611 µM | [17] 0.778 µM
not listed: [11] | [18] | [19] | [20]
inactive: all other assays above

CCCCCCCCn1sccc1=O
active: [3] 18.2 µM | [5] 14.8 µM | [7] 18.3 µM | [8] 18.4 µM | [9] 16.9 µM | [12] 17.6 µM | [16] 21 µM | [17] 16.7 µM
not listed: [11] | [18] | [19] | [20]
inactive: all other assays above

O=[N+]([O-])C(Br)(CO)CO
active: [3] 100 µM | [9] 169 µM | [12] 164 µM | [15] 25 µM
not listed: [11] | [19] | [20]
inactive: all other assays above

CC(C)(O)c1cnn2c(-c3ccc(F)c(-c4c(F)cccc4C#N)c3)cnc2n1
active: [3] 2.13 µM | [15] 26.8 µM | [20] 25.8 µM | [17] 1.73 µM | [18] 0.785 µM
inactive: all other assays above

ClC1=C(Cl)C2(Cl)C3C(Cl)C=CC3C1(Cl)C2(Cl)Cl (centres undefined)
active: [3] 132 µM | [17] 127 µM
not listed: [10] | [19] | [20]
inactive: all other assays above
